Data as given in paper PMC5540273 (PLoS ONE, 2017).
Where two headings read alike, the source gives them in different places.

Tests used:
[1] = system: ULK3; details: concentration: 1 μM, replicates: in singlicate; n = 1
[2] = system: T1, VEGFR2; details: concentration: 1 μM, replicates: in singlicate; n = 1
T1 construct: gene KDR

[3] = system: T2, VPS34; details: concentration: 1 μM, replicates: in singlicate; n = 1
T2 construct: gene PIK3C3

[4] = system: VRK2; details: concentration: 1 μM, replicates: in singlicate; n = 1
[5] = system: WEE1; details: concentration: 1 μM, replicates: in singlicate; n = 1
[6] = system: WEE2; details: concentration: 1 μM, replicates: in singlicate; n = 1
[7] = system: WNK1; details: concentration: 1 μM, replicates: in singlicate; n = 1
[8] = system: WNK2; details: concentration: 1 μM, replicates: in singlicate; n = 1
[9] = system: WNK3; details: concentration: 1 μM, replicates: in singlicate; n = 1
[10] = system: WNK4; details: concentration: 1 μM, replicates: in singlicate; n = 1
[11] = system: T3, YANK1; details: concentration: 1 μM, replicates: in singlicate; n = 1
T3 construct: gene STK32A

[12] = system: T4, YANK2; details: concentration: 1 μM, replicates: in singlicate; n = 1
T4 construct: gene STK32B

[13] = system: T5, YANK3; details: concentration: 1 μM, replicates: in singlicate; n = 1
T5 construct: gene STK32C

[14] = system: T6, YES; details: concentration: 1 μM, replicates: in singlicate; n = 1
T6 construct: gene YES1

[15] = system: T7, YSK1; details: concentration: 1 μM, replicates: in singlicate; n = 1
T7 construct: gene STK25

[16] = system: T8, YSK4; details: concentration: 1 μM, replicates: in singlicate; n = 1
T8 construct: gene MAP3K19

[17] = system: ZAK; details: concentration: 1 μM, replicates: in singlicate; n = 1
[18] = system: ZAP70; details: concentration: 1 μM, replicates: in singlicate; n = 1
[19] = system: T9, p38-alpha; details: n = 1
T9 construct: gene MAPK14

[20] = system: T10, p38-beta; details: concentration: 1 μM, replicates: in singlicate; n = 1
T10 construct: gene MAPK11

[21] = concentration: 1 μM, replicates: in singlicate
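Further: KINOMEscan kinase panel screen.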

Compound: COc1cc2ncn(-c3cc(OCc4ccc(S(C)(=O)=O)cc4)c(C(N)=O)s3)c2cc1OC [GW869979]
- %Inh [1]: 22%
- %Inh [2]: 20%
- %Inh [3]: 33%
- %Inh [4]: 2%
- %Inh [5]: 0%
- %Inh [6]: 0%
- %Inh [7]: 0%
- %Inh [8]: 58%
- %Inh [9]: 0%
- %Inh [10]: 51%
- %Inh [11]: 7%
- %Inh [12]: 0%
- %Inh [13]: 0%
- %Inh [14]: 28%
- %Inh [15]: 0%
- %Inh [16]: 57%
- %Inh [17]: 0%
- %Inh [18]: 17%
- %Inh [19, 21]: 1%
- %Inh [20]: 1%

Compound: O=C(NCc1cccs1)c1cc(C(=O)c2c(Cl)cccc2Cl)c[nH]1 [GW823670]
- %Inh [1]: 0%
- %Inh [2]: 0%
- %Inh [3]: 0%
- %Inh [4]: 0%
- %Inh [5]: 2%
- %Inh [6]: 5%
- %Inh [7]: 0%
- %Inh [8]: 0%
- %Inh [9]: 0%
- %Inh [10]: 0%
- %Inh [11]: 0%
- %Inh [12]: 0%
- %Inh [13]: 0%
- %Inh [14]: 0%
- %Inh [15]: 11%
- %Inh [16]: 0%
- %Inh [17]: 0%
- %Inh [18]: 0%
- %Inh ([19]; 1 µM): 23%
- %Inh [20]: 9%

Compound: COc1cc2nccc(Nc3ccc(OCc4ccc(NC(C)=O)cc4)cc3)c2cc1OC.Cl [GW440135]
- %Inh [1]: 13%
- %Inh [2]: 96.2%
- %Inh [3]: 0%
- %Inh [4]: 35%
- %Inh [5]: 29%
- %Inh [6]: 12%
- %Inh [7]: 2%
- %Inh [8]: 16%
- %Inh [9]: 39%
- %Inh [10]: 0%
- %Inh [11]: 0%
- %Inh [12]: 4%
- %Inh [13]: 0%
- %Inh [14]: 11%
- %Inh [15]: 0%
- %Inh [16]: 0%
- %Inh [17]: 10%
- %Inh [18]: 16%
- %Inh [19, 21]: 18%
- %Inh [20]: 0%

Compound: Cl.c1ccc(Cn2cnc3cc(Nc4ncnc5ccccc45)ccc32)cc1 [GW272142]
- %Inh [1]: 5%
- %Inh [2]: 0%
- %Inh [3]: 0%
- %Inh [4]: 0%
- %Inh [5]: 4%
- %Inh [6]: 12%
- %Inh [7]: 2%
- %Inh [8]: 21%
- %Inh [9]: 35%
- %Inh [10]: 44%
- %Inh [11]: 0%
- %Inh [12]: 0%
- %Inh [13]: 18%
- %Inh [14]: 7%
- %Inh [15]: 0%
- %Inh [16]: 29%
- %Inh [17]: 0%
- %Inh [18]: 21%
- %Inh [19, 21]: 0%
- %Inh [20]: 0%

Compound: Nc1ncnc2c1ncn2-c1cccc(F)c1 [SKF-97560]
- %Inh [1]: 21%
- %Inh [2]: 6%
- %Inh [3]: 4%
- %Inh [4]: 29%
- %Inh [5]: 0%
- %Inh [6]: 0%
- %Inh [7]: 3%
- %Inh [8]: 73%
- %Inh [9]: 0%
- %Inh [10]: 54%
- %Inh [11]: 17%
- %Inh [12]: 0%
- %Inh [13]: 0%
- %Inh [14]: 16%
- %Inh [15]: 0%
- %Inh [16]: 40%
- %Inh [17]: 26%
- %Inh [18]: 21%
- %Inh [19, 21]: 0%
- %Inh [20]: 0%

Compound: Cc1cc(Nc2nc(-c3cccc(C)n3)nc3ccccc23)ccn1 [GW872411]
- %Inh [1]: 0%
- %Inh [2]: 0%
- %Inh [3]: 0%
- %Inh [4]: 40%
- %Inh [5]: 1%
- %Inh [6]: 2%
- %Inh [7]: 0%
- %Inh [8]: 0%
- %Inh [9]: 0%
- %Inh [10]: 0%
- %Inh [11]: 0%
- %Inh [12]: 0%
- %Inh [13]: 0%
- %Inh [14]: 0%
- %Inh [15]: 0%
- %Inh [16]: 0%
- %Inh [17]: 0%
- %Inh [18]: 0%
- %Inh [19, 21]: 20%
- %Inh [20]: 0%

Compound: CCc1ccc(-c2ccc3c(c2)-c2nn(C)cc2S(=O)(=O)N3C)cc1
- %Inh [1]: 0%
- %Inh [2]: 0%
- %Inh [3]: 0%
- %Inh [4]: 14%
- %Inh [5]: 21%
- %Inh [6]: 0%
- %Inh [7]: 6%
- %Inh [8]: 0%
- %Inh [9]: 0%
- %Inh [10]: 0%
- %Inh [11]: 0%
- %Inh [12]: 12%
- %Inh [13]: 0%
- %Inh [14]: 0%
- %Inh [15]: 0%
- %Inh [16]: 0%
- %Inh [17]: 0%
- %Inh [18]: 0%
- %Inh [19, 21]: 0%
- %Inh [20]: 12%

Compound: Cc1cccc(-c2cc(-c3c[nH]nc3-c3ccccn3)ccn2)c1 [GW679395]
- %Inh [1]: 5%
- %Inh [2]: 0%
- %Inh [3]: 0%
- %Inh [4]: 26%
- %Inh [5]: 13%
- %Inh [6]: 1%
- %Inh [7]: 11%
- %Inh [8]: 22%
- %Inh [9]: 36%
- %Inh [10]: 38%
- %Inh [11]: 0%
- %Inh [12]: 0%
- %Inh [13]: 15%
- %Inh [14]: 29%
- %Inh [15]: 0%
- %Inh [16]: 36%
- %Inh [17]: 0%
- %Inh [18]: 0%
- %Inh [19, 21]: 47%
- %Inh [20]: 0%
